This is an account of results in PubChem BioAssay (NCI).

Some test systems named below: SK-MEL-2 melanoma; EKVX NSCLC; SN12C renal; UO-31 renal; TK-10 renal; ACHN renal; CAKI-1 renal; A498 renal; CCRF-CEM leukemia; MOLT-4 leukemia; SR leukemia; RPMI-8226 leukemia; OVCAR-8 ovarian; OVCAR-5 ovarian; OVCAR-4 ovarian; SK-OV-3 ovarian; IGROV1 ovarian; OVCAR-3 ovarian; HS 578T breast; NCI/ADR-RES ovarian.
Holding throughout (assay): NCI-60 one-dose screen, 48 h (100 = growth as untreated, 0 = no growth, -100 = all killed)
Conditions in all cases: 10 µM unless noted

Molecules are shown by their SMILES. The panel holds about 83,000 compounds, 20% with a hit somewhere; the sample as a whole holds those more often.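 Growth was measured after 48 h exposure to one concentration of compound in 96-well plates. Values under 10 count as active.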 A number with no mark means an inactive call. Activity calls are given as the source filed them.

Regarding `COc1ccc(S(=O)(=O)Oc2ccc(-c3sc4cc(OS(=O)(=O)c5ccc(OC)cc5)ccc4c3C(=O)c3ccc(OCCN4CCCCC4)cc3)cc2)cc1`, the growth is 119% in the assay with SK-MEL-2 melanoma; 97% with EKVX NSCLC; 99.9% with SN12C renal; 80.7% in the assay with UO-31 renal; 95% in the assay with TK-10 renal; 101% with ACHN renal. In addition, the growth in the assay with CAKI-1 renal was 94.1%; in the assay on A498 renal it was 105%; in the assay on CCRF-CEM leukemia, 97.7%; with MOLT-4 leukemia it was 89.3%; in the assay with SR leukemia it was 102%; with RPMI-8226 leukemia, 109%. Besides, the growth in the assay with OVCAR-8 ovarian is 108%; in the assay on OVCAR-5 ovarian, 95.7%; with OVCAR-4 ovarian, 97.7%; in the assay with SK-OV-3 ovarian it was 95.9%; in the assay on IGROV1 ovarian, 99.3%; in the assay on OVCAR-3 ovarian it was 100%. The growth with HS 578T breast was 107%; in the assay with NCI/ADR-RES ovarian it was 110%.
`CCOC(=O)/C(=C\c1ccccc1Cl)P(=O)(OCC)OCC`: the growth in the assay on SK-MEL-2 melanoma is 68.1%; with EKVX NSCLC, 73.1%; in the assay with SN12C renal, 68%; in the assay with UO-31 renal, 53.9%; in the assay with TK-10 renal, 75.5%; with ACHN renal it was 52.8%. Besides, the growth in the assay on CAKI-1 renal was 75%; with A498 renal it was 103%; in the assay with CCRF-CEM leukemia it was 19.5%; in the assay with MOLT-4 leukemia it was 25.1%; in the assay on SR leukemia, -0.778% (active); with RPMI-8226 leukemia, 7.93% (active). The growth in the assay on OVCAR-8 ovarian was 59.1%; in the assay with OVCAR-5 ovarian, 82.4%; with OVCAR-4 ovarian, 75.1%; with SK-OV-3 ovarian, 95.7%; with IGROV1 ovarian, 65.7%; in the assay on OVCAR-3 ovarian, 56.1%. Besides, the growth in the assay with HS 578T breast was 80.3%; in the assay on NCI/ADR-RES ovarian it was 44%.
With `CCOc1ccc(-c2cc(C3(S(=O)(=O)c4ccc(C)cc4)CC=CC3)on2)cc1`, the growth was 90.3% with SK-MEL-2 melanoma; 68.8% in the assay with EKVX NSCLC; 87% in the assay with SN12C renal; 81.4% in the assay on UO-31 renal; 94.1% in the assay with TK-10 renal; 86.8% with ACHN renal. Also, the growth is 83.2% with CAKI-1 renal; 72.1% with A498 renal; 76.6% in the assay with CCRF-CEM leukemia; 76.8% in the assay with MOLT-4 leukemia; 69.1% in the assay on SR leukemia; 62.4% in the assay on RPMI-8226 leukemia. Moreover, the growth in the assay on OVCAR-8 ovarian is 90.4%; in the assay with OVCAR-5 ovarian, 101%; in the assay on OVCAR-4 ovarian it was 74.3%; in the assay on SK-OV-3 ovarian, 91%; in the assay with IGROV1 ovarian, 88.5%; in the assay on OVCAR-3 ovarian, 92%. Moreover, the results for the growth with HS 578T breast and in the assay with NCI/ADR-RES ovarian were 96.4% and 71%, respectively.
For `O=S(=O)(Nc1ccc(Br)cc1)c1ccc(-c2cnc(C3CC3)o2)cc1`, the growth is 33.6% in the assay on SK-MEL-2 melanoma; 53% in the assay on EKVX NSCLC; 33.8% with SN12C renal; 42.3% with UO-31 renal; 64.1% with TK-10 renal; 30.8% with ACHN renal. For the same compound, the growth is 40.6% with CAKI-1 renal; -6.87% (active) with A498 renal; 7.7% (active) in the assay with CCRF-CEM leukemia; 15.8% in the assay with MOLT-4 leukemia; 12.7% in the assay with SR leukemia; 13.9% in the assay with RPMI-8226 leukemia. The growth with OVCAR-8 ovarian was 41.5%; with OVCAR-5 ovarian, 51%; in the assay on OVCAR-4 ovarian it was 67.8%; in the assay with SK-OV-3 ovarian, 35.5%; in the assay on IGROV1 ovarian, 36.1%; with OVCAR-3 ovarian, -7.12% (active). Also, the growth with HS 578T breast is -8.02% (active); with NCI/ADR-RES ovarian it was -2.19% (active).
Take `COc1ccccc1NC(=O)n1c(=O)cc(C)c2ccc(O)cc21`: the growth is 101% in the assay with SK-MEL-2 melanoma; 100% in the assay with EKVX NSCLC; 101% in the assay with SN12C renal; 88.6% with UO-31 renal; 111% in the assay with TK-10 renal; 110% in the assay on ACHN renal. The growth with CAKI-1 renal is 99.6%; with A498 renal, 113%; in the assay with CCRF-CEM leukemia, 107%; in the assay on MOLT-4 leukemia, 103%; with SR leukemia, 118%; in the assay with RPMI-8226 leukemia, 109%. Also, the growth was 106% in the assay on OVCAR-8 ovarian; 112% with OVCAR-5 ovarian; 110% in the assay on OVCAR-4 ovarian; 100% in the assay with SK-OV-3 ovarian; 113% with IGROV1 ovarian; 113% in the assay on OVCAR-3 ovarian. The values for the growth with HS 578T breast and in the assay with NCI/ADR-RES ovarian were 110% and 107%, respectively.
Consider `[2H]C([2H])([2H])Oc1ccc(/C=C/C(=O)/C=C(O)/C=C/c2ccc(OC([2H])([2H])[2H])c(OC([2H])([2H])[2H])c2)cc1OC([2H])([2H])[2H]`, for which the growth is 86.3% with SK-MEL-2 melanoma; 53.1% in the assay on EKVX NSCLC; 28.3% with SN12C renal; 11.4% with UO-31 renal; 54.4% with TK-10 renal; 40.2% in the assay on ACHN renal. In addition, the growth was 41.3% with CAKI-1 renal; 116% in the assay with A498 renal; 22.3% with CCRF-CEM leukemia; 60.6% in the assay with MOLT-4 leukemia; 18.6% in the assay with SR leukemia; 6.79% (active) in the assay on RPMI-8226 leukemia. For the same compound, the growth is 21.8% in the assay on OVCAR-8 ovarian; 71.6% in the assay on OVCAR-5 ovarian; 42.2% with OVCAR-4 ovarian; 39% in the assay on SK-OV-3 ovarian; 52.9% in the assay with IGROV1 ovarian; 37.2% in the assay on OVCAR-3 ovarian. The growth is 51.7% in the assay with HS 578T breast and 41.5% with NCI/ADR-RES ovarian.
Turning to `C=C1CC[C@@H]2[C@](C)(COC(C)=O)[C@H](OC(C)=O)CC[C@@]2(C)[C@@H]1CC(Nc1ccc(S(=O)(=O)Nc2nccc(C)n2)cc1)C1=CCOC1=O` (stereo not given in full), the growth in the assay with SK-MEL-2 melanoma is 40.1%; with EKVX NSCLC, 79.2%; with SN12C renal it was 25.1%; in the assay with UO-31 renal, 33.4%; in the assay with TK-10 renal it was 83%; with ACHN renal it was -37.2% (active). The growth in the assay on CAKI-1 renal is 61.4%; in the assay with A498 renal, 96.8%; in the assay on CCRF-CEM leukemia, -19.2% (active); in the assay with MOLT-4 leukemia it was -1.85% (active); with SR leukemia, 0.793% (active); with RPMI-8226 leukemia it was -5.56% (active). Moreover, the growth with OVCAR-8 ovarian was 10.5%; in the assay on OVCAR-5 ovarian it was 26.9%; in the assay on OVCAR-4 ovarian it was 32.3%; in the assay on SK-OV-3 ovarian it was 101%; with IGROV1 ovarian, 25.8%; in the assay on OVCAR-3 ovarian, -45% (active). For the same compound, the growth was 68.6% in the assay with HS 578T breast and 20.9% with NCI/ADR-RES ovarian.
